PubChem BioAssay (NCATS)
Values without a mark were called inactive. No rule for the calls is given here.

The compounds below were run on HIV-1 nucleocapsid protein NCp7 (binding to TG oligonucleotide) (assay: HIV Nucleocapsid (AID 346;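 also: potency is for inhibitors that block NC binding and lower polarization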)). Conditions: HIV-1 NC / fluorescein-TGTGTGTG probe, fluorescence polarization.
In short: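 NCp7 100 nM + fluorescein TG4xF 10 nM; Hepes pH 7.5/250mM NaCl/1uM ZnCl2/0.004% PEG 20000; 1 hr RT; FP, 45 s exposure; oligo-only wells as negative control.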
Potency is read from the fitted curve at half-maximal effect.

| SMILES | Potency [µM] |
| --- | --- |
| c1ccc(CNc2cc(-c3ccoc3)ncn2)cc1 | > 20 |
| Cn1c(=O)c(-c2cc(F)cc(F)c2)nc2cnc(N3CCNCC3)nc21 | > 20 |
| COc1ccc(C(=O)N2CCC3(CCCN(Cc4ccccc4)C3)CC2)cc1 | > 20 |
| COc1ccc(NC(=O)N2CCC3(CC2)CCN(C(=O)c2cccc(F)c2)CC3)cc1 | > 20 |
| Cc1noc(C)c1-c1cncnc1N1CCN(C)CC1 | > 20 |
| COc1ccc(-c2nc3cnc(N4CCNCC4)nc3n(CCc3ccccc3)c2=O)cc1 | > 20 |
| Cc1noc(C)c1-c1nc(N(C)Cc2ccco2)c2ccccc2n1 | > 20 |
| COc1ncc2nc(CCc3ccccc3)c(=O)n(CCC#N)c2n1 | > 20 |
| Cn1cc(-c2nc3cnc(N4CCOCC4)nc3n(C3CC3)c2=O)c2ccccc21 | > 20 |
| COc1ccccc1CN1CC[C@@]2(CCCN(C(=O)c3cnccn3)C2)C1 | > 20 |
| Cc1nc2cnc(N3CCNCC3)nc2n(C2CC2)c1=O | > 20 |
| O=c1c(-c2ccccc2)nc2cnc(Oc3cccc(Cl)c3)nc2n1C1CC1 | > 20 |
| CC(=O)N1CCC2(CCCN(C(=O)Nc3cccc(C#N)c3)C2)CC1 | > 20 |
| Clc1ccccc1-c1nc(NCc2cccs2)c2ccccc2n1 | > 20 |
| COc1ccc(C(=O)N2CCC3(CCCN(CC(C)C)C3)CC2)cc1 | > 20 |
| COc1cccc(-c2cncnc2NC2CCNCC2)c1 | > 20 |
| Cc1ccccc1-c1cncnc1NC1CCNCC1 | > 20 |
| COC(=O)N1CCC2(CCN(C(=O)NC(C)C)CC2)CC1 | > 20 |
| COc1cccc(-c2nc(N(C)C)c3ccccc3n2)c1 | > 20 |
| N#Cc1ccc(CN2CC3(CCN(C(=O)c4cc(C(F)(F)F)cc(C(F)(F)F)c4)CC3)C2)cc1 | > 20 |

| SMILES | Potency [µM] |
| --- | --- |
| CCNc1ncc2nc(-c3cc(F)cc(F)c3)c(=O)n(-c3ccc(OC)cc3)c2n1 | > 4 |
| COC(=O)N1CCC[C@@]2(CCN(C(=O)Nc3ccccc3)C2)C1 | > 20 |
| CN(C)c1ncc2nc(-c3cc(F)cc(F)c3)c(=O)n(-c3ccccc3)c2n1 | > 4 |
| Clc1ccccc1-c1ccc2ncnc(NC3CCNCC3)c2c1 | > 20 |
| O=c1c(-c2cc(F)cc(F)c2)nc2cnc(N3CCOCC3)nc2n1C1CC1 | > 20 |
| O=C(c1csnn1)N1CCC2(CCCN(c3ccncc3)C2)CC1 | > 20 |
| O=S(=O)(c1ccccc1)N1CCC2(CCCN(c3cccc(-c4ccccc4)c3)C2)CC1 | > 20 |
| O=c1c(-c2cc(F)cc(F)c2)nc2cnc(N3CCNCC3)nc2n1Cc1ccc(F)cc1 | > 20 |
| COc1ccc(Oc2ncc3nc(-c4ccccc4)c(=O)n(Cc4cccs4)c3n2)cc1 | > 20 |
| CC(C)NC(=O)N1CC[C@@]2(CCCN(C(=O)c3csnn3)C2)C1 | > 20 |
| CN(C)c1ccc(-c2cncnc2Nc2ccccc2)cc1 | > 20 |
| COc1ccc(NC(=O)N2CCCC3(CCN(C(C)=O)CC3)C2)cc1 | > 20 |
| Cc1cnc(CNc2nc(-c3ccc4c(c3)OCO4)nc3ccccc23)cn1 | > 20 |
| COc1ccccc1CNc1ncnc2ccc(-c3ccccc3C#N)cc12 | > 20 |
| Cc1cnc(CNc2ncncc2-c2ccccc2CN(C)C)cn1 | > 20 |
| COc1cccc(-c2nccc(NCc3cccc(C)c3)n2)c1 | > 20 |
| COC(=O)N1CCC2(CCN(C(=O)Nc3ccccc3)CC2)CC1 | > 20 |
| COc1ccccc1CN1CC[C@@]2(CCCN(S(C)(=O)=O)C2)C1 | > 20 |
| CN1CCN(c2ncc3nc(-c4ccccc4)c(=O)n(CCC#N)c3n2)CC1 | > 20 |
| CN(Cc1ccco1)c1ncncc1-c1ccc2c(c1)OCO2 | > 20 |
